Screening results from PubChem.
Pol iota inh: qHTS for Inhibitors of Polymerase Iota; Pol iota fluorescent replication assay, 10 min; Potency, µM (series often up to 115 µM), for the others: top-dose activity, negative = inhibition, usual class: inhibitors; 390,000 tested, 1% active; note: potency is the fitted concentration of half-maximal effect
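Pol iota at 10 nM preincubated 15 min with compounds at room temperature; reaction started with fluorescent substrate, 50 nM final. Fluorescence read kinetically at 0 and 10 min; buffer-only wells as negative control.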
POLB inh: qHTS Assay for Inhibitors of DNA Polymerase Beta; P06746; Pol beta primer extension/strand displacement, fluorescence kinetic; Potency, µM (doses to about 114 µM), without a hit: at the highest dose activity change, negative = inhibition, usual class: inhibitors; 340,000 tested, 1.3% active; AID 485314, 2010; note: potency is the fitted concentration of half-maximal effect; % is set by controls: 0 for no effect and ±100 for the full control effect
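Values derive from four-parameter Hill fits of normalized kinetic data: reads at 0 and 10 min following addition of 50 nM substrate to 10 nM Pol beta preincubated 15 min with compound.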
PI5P4K alpha inh: qHTS for Inhibitors of phosphatidylinositol 5-phosphate 4-kinase (PI5P4K). AID 652105, 2013. PI5P4Kalpha enzyme, ADP-Glo luminescence, 60 min; stronger effect = lower value. max response, %. Phosphatidylinositol 5-phosphate 4-kinase type-2 alpha (Homo sapiens), P48426. 330,000 tested, 1.2% active; active = max response of -50% or lower; inconclusive = between -30% and -50%; inactive = -30% or higher; note: value at the top dose of about 77 µM; % is set by controls: 0 for no effect and ±100 for the full control effect
Target sequence (P48426 whole entry, looked up): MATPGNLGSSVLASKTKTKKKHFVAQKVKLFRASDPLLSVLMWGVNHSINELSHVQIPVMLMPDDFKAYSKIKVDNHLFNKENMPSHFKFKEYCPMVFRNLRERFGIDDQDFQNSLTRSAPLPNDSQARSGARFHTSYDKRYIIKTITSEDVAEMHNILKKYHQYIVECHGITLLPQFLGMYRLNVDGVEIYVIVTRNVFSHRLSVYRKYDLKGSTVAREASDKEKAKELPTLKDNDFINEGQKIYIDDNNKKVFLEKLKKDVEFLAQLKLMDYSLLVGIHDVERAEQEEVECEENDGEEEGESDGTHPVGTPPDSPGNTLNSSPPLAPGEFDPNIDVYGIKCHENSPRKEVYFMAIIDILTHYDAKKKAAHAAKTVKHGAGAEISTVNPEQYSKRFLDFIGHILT
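Enzyme plus substrate dispensed, test compounds pinned in, then ATP (5 microM final) added. After 60 min at RT, ADP-Glo reagent 1 for 45 min and reagent 2 for 30 min preceded luminescence imaging.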
Pol kappa inh: qHTS for Inhibitors of Polymerase Kappa. purified Pol kappa, fluorescent DNA synthesis assay, 10 min. DNA polymerase kappa (Homo sapiens), Q9UBT6. 400,000 tested, 0.53% active. Potency, µM (highest dose often 107 µM), for inactives: at the highest dose activity, negative = inhibition, usual class: inhibitors; note: potency is the fitted concentration of half-maximal effect; % is set by controls: 0 for no effect and ±100 for the full control effect
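Kinetic fluorescence readout at 0 and 10 min followed reaction start with substrate at 50 nM final. Beforehand, enzyme (10 nM Pol kappa) stood 15 min with compound at room temperature; buffer-only wells were negative controls.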
Pol eta inh: qHTS for Inhibitors of Polymerase Eta | DNA polymerase eta (Homo sapiens), Q9Y253 | recombinant Pol eta, fluorescent DNA replication assay | Potency, µM (series often up to 114 µM), for inactives: at the top dose activity change, negative = inhibition, usual class: inhibitors | 390,000 tested, 1.2% active | AID 588591, 2011; note: potency is the fitted concentration of half-maximal effect; % is set by controls: 0 for no effect and ±100 for the full control effect
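Pol eta (10 nM) was preincubated with compounds for 15 min at room temperature, after which fluorescent replication substrate (50 nM final) was added to start the reaction. Fluorescence was read kinetically at 0 and 10 min.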
WRN helicase inh: qHTS for Inhibitors of WRN Helicase; Bifunctional 3'-5' exonuclease/ATP-dependent helicase WRN (Homo sapiens), Q14191; WRN helicase unwinding, fluorescent forked duplex, kinetic; Potency, µM (top dose mostly 114 µM), for the others: at the top dose activity change, negative = inhibition, hits mostly inhibitors; 360,000 tested, 0.46% active; AID 651768, 2012; note: potency is the fitted concentration of half-maximal effect; % is set by controls: 0 for no effect and ±100 for the full control effect; nearly all actives have a fitted effect of over 55% in size
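Kinetic fluorescence helicase assay: unwinding of a quenched forked DNA duplex (100 nM final) with 2 mM ATP final raises red fluorescence (525/598 nm). Compounds sat 15 min at room temperature with 20 nM WRN beforehand.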
The depositor's hits bear a star; ! = not active in a repeat; [ ] = dose if it differs, or a comment. This is a sample that favours compounds with a hit; in the whole collection about 2.8% have one here. Unless noted, calls come from the whole dose curve; as a rule, active = well fitted curve in the direction sought with a large enough effect; inconclusive = small, poorly fitted or top-dose-only effect, or another doubt; inactive = no such curve, though single readings can be large; an effect the other way counts as inactive or inconclusive.

How did C#CCn1cnc2c(cnn2-c2ccc(F)cc2)c1=O do in these assays?
Pol iota inh: 15%; POLB inh: 3%; Pol kappa inh: -5%; Pol eta inh: -13%

What do the screens show for `COC(=O)c1ccc(Oc2nc3c(c(=O)n(C)c(=O)n3C)n2Cc2ccc(Cl)c(Cl)c2)cc1`?
Pol iota inh: 6%; POLB inh: 7%; Pol kappa inh: 2%; Pol eta inh: 2%

What do the screens show for `COc1ccc(OCCCCc2c(C)n[nH]c2C)cc1`?
Pol iota inh: 79µM*; PI5P4K alpha inh: -3; Pol kappa inh: 3%; Pol eta inh: 10%; WRN helicase inh: -5%

How did COc1cc(CCC(O)CC(=O)CCc2ccccc2)ccc1O (centres undefined) do in these assays?
Pol iota inh: 79µM*; POLB inh: 25µM*; PI5P4K alpha inh: -11; Pol kappa inh: -22%; Pol eta inh: -12%; WRN helicase inh: 0%[11.6 µM]

What do the screens show for `O=C(N/N=C/C=C/c1ccco1)c1cnccn1`?
Pol iota inh: inconclusive; POLB inh: -14%; PI5P4K alpha inh: -2; Pol kappa inh: -24%; Pol eta inh: inconclusive; WRN helicase inh: -30%

How did O=C(CSc1ccc(-c2nc3ccccc3[nH]2)cn1)N1CCN(C(=O)c2ccco2)CC1 do in these assays?
Pol iota inh: 16µM*; POLB inh: inconclusive; Pol kappa inh: 50µM*; Pol eta inh: inconclusive; WRN helicase inh: inconclusive

Results for CN(C)S(=O)(=O)c1ccc(Cl)c(C(=O)NNC(=O)c2ccc3c(c2)OCO3)c1 ?
Pol iota inh: 9%; PI5P4K alpha inh: -1; Pol kappa inh: 9%; Pol eta inh: -3%; WRN helicase inh: -1%

Results for CC(C)=CCC/C(C)=C/CC/C(C)=C/CC/C(C)=C/CC1=C(C)C(=O)c2ccccc2C1=O ?
Pol iota inh: 45%; POLB inh: 10%; PI5P4K alpha inh: -28; Pol kappa inh: -16%; Pol eta inh: -11%; WRN helicase inh: -8%

Results for COCCCNC(=O)/C=C/c1ccc(Cl)cc1Cl ?
Pol iota inh: 9%; POLB inh: 21%; PI5P4K alpha inh: -4; Pol kappa inh: 1%; Pol eta inh: -11%; WRN helicase inh: 1%

What do the screens show for `Cc1ccc(S(=O)(=O)Cc2ccc(C(=O)N3CCCCCC3)o2)cc1`?
Pol iota inh: -19%; POLB inh: 12%; PI5P4K alpha inh: 3; Pol kappa inh: -5%; Pol eta inh: -3%; WRN helicase inh: -1%

Results for CC(NS(=O)(=O)c1ccccc1)C(=O)NC1CCCC1 (centres undefined) ?
Pol iota inh: -22%; POLB inh: inconclusive; PI5P4K alpha inh: -29; Pol kappa inh: -9%; Pol eta inh: 79µM*; WRN helicase inh: -5%

Results for COc1ccc(-c2cc(=O)c3c(O)c(OC)c(OC)c(OC)c3o2)cc1OC ?
Pol kappa inh: -13%[60.1 µM]

Results for Cc1ccc(CN2CC(C(=O)Nc3nnc(SCc4c(Cl)cccc4Cl)s3)CC2=O)cc1 (centres undefined) ?
Pol iota inh: inconclusive; POLB inh: 13µM*; PI5P4K alpha inh: -2; Pol kappa inh: -25%; Pol eta inh: inconclusive; WRN helicase inh: inconclusive

What do the screens show for `CCOc1cc(OCC)cc(C(=O)NCCN2CCC(n3c(=O)[nH]c4ccccc43)CC2)c1`?
PI5P4K alpha inh: 0; WRN helicase inh: -2%

What do the screens show for `CCOc1cc(/C=C2\SC(=S)N(NC(=O)c3cccnc3)C2=O)ccc1O`?
Pol iota inh: 28µM*; POLB inh: inconclusive; PI5P4K alpha inh: -7; Pol kappa inh: -31%; Pol eta inh: inconclusive; WRN helicase inh: 56µM*

Results for CCOC(=O)c1c(C)nc(C)c(C(=O)OCC)c1-c1ccc(OC)cc1 ?
Pol iota inh: 28%; POLB inh: 0.16µM*!; Pol kappa inh: -8%; Pol eta inh: -7%; WRN helicase inh: 4%
